In PubChem BioAssay (NCATS):
Results filed as inconclusive are left out. A call without a number means that no potency is given here. The source made the active and inactive calls. The call rests on the fitted dose curve; in most records, active means well fitted inhibition curve with a large enough effect; inconclusive means small, poorly fitted or top-dose-only effect; inactive means flat fitted curve, though single readings scatter. Peptide text beside a SMILES is read from it.

system: Zika virus NS2B-NS3 protease; assay: Primary screen GU AMC qHTS for Zika virus inhibitors (AID 1347154); details: Zika NS2B-NS3 unlinked protease, AMC fluorogenic substrate; series mostly up to 54.1 µM; further: nearly all actives have a fitted effect of over 70% in size
In short: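 Unlinked Zika NS2B hydrophilic domain–NS3 protease complex at 25 nM in 10 mM Tris-HCl pH 8.0, 0.01% Tween 20, with an AMC peptide substrate. Fluorescence change (340/450 nm) over 15 min at room temperature, normalized to controls, fitted to 4-parameter Hill.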

Row | SMILES | Potency
1 | CCC[C@@H]1C[C@@H](C(=O)N[C@@H]([C@H]2O[C@H](SC)[C@H](O)[C@@H](O)[C@H]2O)[C@@H](C)O)N(C)C1 | inactive
2 | Cc1nc2n(c(=O)c1CCN1CCC(c3noc4cc(F)ccc34)CC1)CCCC2 | inactive
3 | COC(=O)[C@H](Cc1ccccc1)NC(=O)[C@@H](N)CC(=O)O (H-Asp-Phe-OMe) | inactive
4 | CCC(C)(Oc1ccc(C2(c3ccc(OC(C)(CC)C(=O)O)cc3)CCCCC2)cc1)C(=O)O (stereo not drawn) | inactive
5 | c1ccc2[nH]c(-c3cscn3)nc2c1 | inactive
6 | CCCCCCCCCCCCCCCCCCCCCCO | inactive
7 | O=C(CS(=O)Cc1ccco1)NCC=CCOc1cc(CN2CCCCC2)ccn1 (stereo not drawn) | inactive
8 | CN1C(C(=O)Nc2ccccn2)=C(O)c2sccc2S1(=O)=O | inactive
9 | Nc1ccc(S(N)(=O)=O)cc1 | inactive
10 | CC1=C(C(=O)O)N2C(=O)[C@@H](NC(=O)[C@H](N)C3=CCC=CC3)[C@H]2SC1 | inactive
11 | Nc1cccc2c1CN(C1CCC(=O)NC1=O)C2=O (stereo not drawn) | inactive
12 | CC(C)c1nc(CN(C)C(=O)N[C@H](C(=O)N[C@@H](Cc2ccccc2)C[C@H](O)[C@H](Cc2ccccc2)NC(=O)OCc2cncs2)C(C)C)cs1 | inactive
13 | Cc1ccc(C)c(OCCCC(C)(C)C(=O)O)c1 | inactive
14 | CCCCN(CCCC)CCC(O)c1cc2c(Cl)cc(Cl)cc2c2cc(C(F)(F)F)ccc12 (stereo not drawn) | inactive
15 | Cc1cc2cc3c(C)cc(=O)oc3c(C)c2o1 | inactive
16 | O=C(OC1C[C@H]2CC[C@@H](C1)[N+]21CCCC1)C(O)(c1ccccc1)c1ccccc1 (stereo partly drawn) | inactive
17 | CCCCC(CC)COC(=O)C(C#N)=C(c1ccccc1)c1ccccc1 (stereo not drawn) | inactive
18 | COC(=O)C1=C(C)NC(C)=C(C(=O)OC(C)C)C1c1cccc2nonc12 (stereo not drawn) | inactive
